Results on 36 molecules are retold here after PubChem BioAssay (NCI).

“And” between values parts separate entries of the source, which are not always exact repeats. Equal values may be shown once. Compounds without any hit were thinned out: in the full panel of roughly 83,000, 20% have a hit.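 Testing used 96-well plates and a 48-hour single-concentration exposure. Example: -40 means 40% of the starting cells died.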 Values without a mark were called inactive. The source made the active and inactive calls. How the source made its calls: active means growth percent below 10; inactive means the rest.

The experiment deals with MDA-MB-468 breast. The experiment is described as follows: NCI-60 one-dose screen, 48 h (100 = growth as untreated, 0 = no growth, -100 = all killed). The following applies: 10 µM unless noted.
For the molecule `CC1SC(c2cccc(Oc3ccccc3)c2)N(CCc2cccs2)C1=O` (stereo unspecified), the growth was -45.5% (active).

For the molecule `CCOC(=O)N[C@H]1CCc2cc(OC)c(OC)c(OC)c2-c2ccc(SC)c(=O)cc21`, the growth was -36.8% (active).

As to `O=c1c2cccc3c(Nc4c(F)cccc4F)ccc(c32)c2nc3ccccc3n12`, the growth was -33.5% (active).

As to `Nc1ccc(-c2cc3c(Nc4ccc(OCc5cccc(F)c5)c(Cl)c4)ncnc3s2)cc1`, the growth is 14.2%.

As for `COCCOCCOCc1n(Cc2ccc3ccccc3c2)c2ccccc2[n+]1Cc1ccc2ccccc2c1`, the growth was -20.6% (active).

For the molecule `O=C1CCc2c(sc3[nH]c(=S)n(-c4cc(C(F)(F)F)cc(C(F)(F)F)c4)c(=O)c23)C1`, the growth is -14.2% (active).

`COC(=O)CCc1cc(O)c2c(c1)[C@@H](C(=O)OC)[C@H](c1ccc(O)c(O)c1)O2`: the growth was 83.4%.

Consider `CSc1nc(Nc2cccc(NC(=O)/C(C#N)=C/c3c(Cl)cccc3Cl)c2)c(C#N)c(-c2cccc([N+](=O)[O-])c2)n1`, for which the growth is 36.9%.

Regarding `Nn1c(CN2CCN(c3cc4c(cc3F)c(=O)c(C(=O)O)cn4C3CC3)CC2)n[nH]c1=S`, the growth was 99.2%.

Turning to `CC1CC2C3CCC4=CC(=O)CCC4(C)C3CCC2(C)C1(O)C(=O)CO` (stereo unspecified), the growth was 115%.

As to `CCN(CC)C12CCCCC1(C)C(C#N)(C#N)C(C#N)=C(N)O2` (stereo unspecified), the growth is 93.5%.

Regarding `COc1cc(-c2nc(-c3ccccc3)c(-c3ccccc3)[nH]2)cc(OC)c1O`, the growth was -49.2% (active).

`O=C(CNC(=O)c1cccc2ccccc12)Nc1ccccc1Oc1cccc(O)c1`: the growth is -3.16% [5 µM] (active).

With `CN1CCc2nc3sc(C(N)=O)c(N)c3c(-c3cccs3)c2C1`, the growth is 14.2%.

For `C=C1C(=O)O[C@H]2[C@H]1CC/C(COC(=O)NC1CCC(O)CC1)=C\CC[C@@]1(C)O[C@@H]21` (stereo partly specified), the growth was 37% and 31.7%.

As for `Cc1ccc(-c2cc(C(=O)Nc3ccc(S(=O)(=O)N4CCCCC4)cc3)[nH]n2)c(O)c1`, the growth is 38.8%.

Take `O=C(CCCCCCNC(=O)C(O)(O)C(F)(F)F)Nc1ccc(Br)cc1`: the growth was 8.56% (active).

Turning to `COc1ccc(-c2nc(SCC(=O)Nc3ccc(C(=O)/C=C/c4ccc(Cl)cc4)cc3)[nH]c(=O)c2C#N)cc1`, the growth was 39.4%.

As for `CC(=O)N1CC(Nc2ccc(OC(F)(F)F)cc2)=CC1=O`, the growth is 13.8%.

For the molecule `COc1ccc(-c2nnc(COc3ccc(C(=O)/C=C/c4ccco4)cc3)o2)cc1`, the growth is 20.4%.

`C=C1C(=O)O[C@H]2[C@H]1CC/C(COC(=O)NCCCCNC(=O)OC/C1=C/CC[C@@]3(C)O[C@H]3[C@H]3OC(=O)C(=C)[C@@H]3CC1)=C\CC[C@@]1(C)O[C@@H]21`: the growth is -14.8% (active).

In the case of `Fc1cccc(COc2ccc(Nc3ncnc4onc(-c5ccccc5)c34)cc2)c1`, the growth was 9.54% (active).

On to `C=CCN1C(=O)c2ccccc2C1=O`, for which the growth was 107%.

Consider `NC(N)=N/N=C/CO`, for which the growth was 107%.

Turning to `COC(=O)c1cc(-c2ccc(C)cc2)n(C(=O)CSc2nc3sc(C(N)=O)c(C)c3c(=O)n2Cc2ccccc2)n1`, the growth was 107%.

With `O=C1NCN(c2ccccc2)C12CCN(CCCC(c1ccc(F)cc1)c1ccc(F)cc1)CC2`, the growth was 43%.

In the case of `COc1cc2cc(COc3nccc(-c4ccc(Cl)cc4)n3)c(=O)[nH]c2cc1OC`, the growth was 80.1%.

Take `CCCCC1C(=O)N(c2ccccc2)N(c2ccccc2)C1=O`: the growth was 99.5%.

Consider `Nc1nc2c(c3ncccc13)C(c1ccc(Cl)c(Cl)c1)Cc1ncccc1-2` (stereo unspecified), for which the growth was -6.48% (active).

In the case of `c1ccc(CO[C@H]2CO[C@H]3[C@@H]2OC[C@H]3OCc2ccccc2)cc1`, the growth is 112%.

For the molecule `COC1C(OC(N)=O)C(O)C(Oc2ccc3c(O)c(NC(=O)c4ccc(O)c(CC=C(C)C)c4)c(=O)oc3c2C)OC1(C)C` (stereo unspecified), the growth was 89%.

Turning to `NC(=O)c1c(NC(=O)c2ccc(F)cc2F)sc2c1CCC(=O)C2`, the growth was 81.7%.

`COc1ccc(-c2cc(-c3ccc(Nc4nc(Nc5ccccc5)nc(Nc5ccc(Cl)cc5)n4)cc3)nc(N)n2)cc1`: the growth is 87.4%.

For `COc1ccc(Cc2cnc(NC(=O)c3ccc4c(c3)OCCO4)s2)cc1`, the growth was 19.1%.

`COc1ccc2c(c1)c(-c1noc(-c3cn(C)c4ncc(F)cc34)n1)cn2C`: the growth was 73.5%.

On to `COc1ccc(/C=C2\CN(Cc3cn(CCCNc4ccnc5cc(Cl)ccc45)nn3)C/C(=C\c3ccc(OC)c(OC)c3)C2=O)cc1OC`, for which the growth was -11.1% (active).
